The list is not random: actives were taken first. Their share in the collection is about 4%.
FBA Mtb inh: inhibitors of M. tuberculosis fructose-bisphosphate aldolase. P9WQA3. purified M. tuberculosis FBA, fluorescence read-out. inhibition, % at 1 µM. 360,000 tested, 2.3% active. AID 588726; in the data active = inhibition above about 27%
Target sequence (P9WQA3 whole entry, looked up): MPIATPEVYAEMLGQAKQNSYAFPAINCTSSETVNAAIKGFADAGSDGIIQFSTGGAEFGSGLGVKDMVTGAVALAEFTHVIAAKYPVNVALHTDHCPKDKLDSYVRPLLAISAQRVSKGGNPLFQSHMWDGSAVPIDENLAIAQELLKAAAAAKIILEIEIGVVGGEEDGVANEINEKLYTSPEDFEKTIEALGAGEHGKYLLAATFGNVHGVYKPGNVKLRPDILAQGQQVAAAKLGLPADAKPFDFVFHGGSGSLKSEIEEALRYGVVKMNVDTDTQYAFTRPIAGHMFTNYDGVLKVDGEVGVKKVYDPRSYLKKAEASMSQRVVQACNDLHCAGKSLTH
Rv3671c protease: Rv3671c (M. tuberculosis) protease inhibition; P9WHR9; inhibition, % at 5.96 µM; 320,000 tested, 0.048% active; AID 2606; in the data active = inhibition above about 38%;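 also: extracellular domain of Rv3671c used as enzyme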
Mtb bLac sens: beta-lactam sensitization of Mtb H37Rv; M. tuberculosis H37Rv growth with meropenem, percent inhibition; inhibition, % at 25 µM; 330,000 tested, 0.27% active;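 also: growth measured after seven days incubation then overnight dye step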
GDH-TPI inh: counter-screen for M. tuberculosis FBA inhibitors: GDH-TPI coupled enzymes | inhibition, % at 4.8 µM | GDH-TPI coupled enzyme counterscreen, NADH absorbance | 360,000 tested, 1.2% active | AID 588335; in the data active = inhibition above about 30%
RecA splice inh: Mtb RecA intein splicing inhibition | P9WHJ3 | cell-free RecA intein splicing, fluorescence | inhibition, % (test concentration not listed) | 290,000 tested, 0.75% active; in the data active = inhibition above about 30%; inconclusive = no clear call, values can overlap the other calls
UGM FP inh: Mtb UDP-galactopyranose mutase inhibition; P9WIQ1; purified UGM, fluorescence polarization probe displacement; inhibition, % at 10 µM; 320,000 tested, 0.06% active; in the data active = inhibition above about 10%, passing the limit was not always enough; inconclusive = no clear call, values can overlap the other calls
GFP chromophore: counter-screen: blocks GFP chromophore formation. shares compounds with RecA splice inh. cell-free GFP chromophore formation, fluorescence. EC50, µM. 2,100 tested, 83% active. AID 434968
Each line names hits and unclear results; the compound was inactive in the other large screens (follow-up assays come after a bar, where shown). Unless noted, no rule for the calls is given here.

CCOc1ccccc1C1C(C#N)=C(N)Oc2n[nH]c(CC)c21 (stereo unspecified)	RecA splice inh 32 | GFP chromophore 33
COC1=CC(=O)C(O)=C(CCCCCCC/C=C/CCCCCCCC2=C(O)C(=O)C=C(OC)C2=O)C1=O	RecA splice inh 75.8 | GFP chromophore 2.08
COc1ccc2[nH]c(=O)c(CN(Cc3cccnc3)C(=S)NCC3CCCO3)cc2c1 (stereo unspecified)	none
CC1CCc2c(c3ccccc3n2C(=O)CCl)C1 (stereo unspecified)	RecA splice inh 41 | GFP chromophore 0.69
Cc1ccc(NC(=S)Nc2ccccn2)cc1C	none
COc1ccc(C(=O)NCc2ccc3c(c2)OCO3)cc1	none
N#C/C(=C(/O)CSc1ccccn1)c1nc2ccccc2s1	none
COc1ccc(C(=O)N2CCN(c3ccc([N+](=O)[O-])c(NCCc4ccc(OC)c(OC)c4)c3)CC2)cc1	Mtb bLac sens inconclusive
CCOC(=O)c1nnc(-c2ccccc2)nc1Sc1ccccc1Cl	RecA splice inh 40 | GFP chromophore 2
Cc1cc(C)c(S(=O)(=O)NCc2cccnc2)c(C)c1	none
CC1(C)c2ssc(=S)c2-c2ccccc2N1C(=O)CSC1=NCCS1	RecA splice inh 51.1 | GFP chromophore 4.56
Nc1c(N2CCCC2)cc(Cl)c2nonc12	RecA splice inh 69.8 | GFP chromophore 5.09
O=C(/C=C/c1ccc(Cl)cc1)N1CCN(c2ccccn2)CC1	none
COc1cc(OC)cc(C(=O)N/N=C(\C)CC(=O)Nc2ccccn2)c1	RecA splice inh 56 | GFP chromophore 24
O=C(NC1=C(NC2CCS(=O)(=O)C2)C(=O)c2ccccc2C1=O)c1ccccc1 (stereo unspecified)	RecA splice inh 84.1 | GFP chromophore 1.03
CN(C)C(CNC(=O)CCCN1C(=O)c2cccc3cccc(c23)C1=O)c1ccccc1 (stereo unspecified)	none
CCN(CC)CCN1C(=O)C(O)=C(C(C)=O)C1c1ccccc1[N+](=O)[O-] (stereo unspecified)	RecA splice inh 77 | GFP chromophore 7.8
CC(C)(C)NC(=O)C(c1ccc(Cl)cc1)N(Cc1ccco1)C(=O)CCl (stereo unspecified)	RecA splice inh 69 | GFP chromophore 22
CCOc1cc(C(c2c(C)[nH][nH]c2=O)c2c(C)[nH][nH]c2=O)cc(Br)c1OC	RecA splice inh 93 | GFP chromophore 0.49
CS(=O)(=O)c1ccc(-c2csc(C(O)c3cccc(Cl)c3)n2)cc1 (stereo unspecified)	none (no result: Rv3671c protease, Mtb bLac sens, RecA splice inh, UGM FP inh)
Cc1ccn2cc(CCNC(=O)Cc3cccs3)nc2c1	none
COc1ccc2c(c1)-c1c(ssc1=S)C(C)(C)N2C(=O)CSC1=NCCS1	none
COc1ccc(N(C(=O)c2snc(C(N)=O)c2N)C(C(=O)NC2CCCCC2)c2ccc(C)o2)cc1 (stereo unspecified)	none
CCOc1cc(C(c2c(C)[nH][nH]c2=O)c2c(C)[nH][nH]c2=O)cc([N+](=O)[O-])c1O	RecA splice inh 97.4 | GFP chromophore 0.452
CC1=C(C(=O)Nc2ccccc2C(=O)NCc2ccccc2)SCCO1	none
COC(=O)c1sccc1NC(=S)Nc1cccc(F)c1	none
Cc1[nH]n(-c2ccccc2)c(=O)c1/C=N\NC(=O)C1COc2ccccc2O1 (stereo unspecified)	RecA splice inh 38.1 | GFP chromophore inactive
CN1C(=O)/C(=C/c2ccc(-c3ccccc3[N+](=O)[O-])o2)SC1=Nc1ccc(Cl)c(C(=O)O)c1	RecA splice inh 45 | GFP chromophore 23
CN(C)c1ccc2nsnc2c1[N+](=O)[O-]	RecA splice inh 31.8 | GFP chromophore inactive
O=C(OCn1ncc(Cl)c(Cl)c1=O)c1ccc(C(F)(F)F)cc1	RecA splice inh 80.1 (no result: Rv3671c protease, Mtb bLac sens, UGM FP inh) | GFP chromophore 1.39
Cc1ccc(NC(=O)C2CC(=O)N/C(=N/NC(=O)c3ccc(C)cc3)S2)cc1 (stereo unspecified)	none
Cc1ccc2nc(Cc3ccc(N)cc3)[nH]c2c1	none
COc1ccc(/C=N/NC(=O)c2cc(-c3ccccc3OC)nc3ccccc23)cc1COC(C)=O	none
COc1ccc(Nc2ccc(OC)cc2)cc1	RecA splice inh 51 | GFP chromophore inactive
CCC(=O)N1N=C(c2cccs2)CC1c1ccc(C)cc1 (stereo unspecified)	none
COc1ccc(-c2oc3ccccc3c2C#CC(C)(C)O)cc1	none (no result: RecA splice inh)
Cn1c(SCC(=O)Nc2nccs2)nnc1-c1ccc(S(=O)(=O)N2CCCC2)cc1	none
Oc1ccc(Nc2nc(-c3ccc4ccccc4c3)cs2)cc1	RecA splice inh 34.2 | GFP chromophore 20.3
Cc1ccc(CS(=O)(=O)c2ncc(Cl)c(C(=O)Nc3nnc(C(C)C)s3)n2)cc1	RecA splice inh 86 | GFP chromophore 3.7
Nc1nc(NCCCN2CCOCC2)nc(Nc2ccc(F)cc2)c1[N+](=O)[O-]	none
Cc1ccccc1-c1nc(CN(C)C(C)c2ccon2)c(C)o1 (stereo unspecified)	RecA splice inh 38.6 | GFP chromophore 12.8
CCOC(=O)Cc1[nH]nc2c1C(c1cc(OC)ccc1OC)C(C#N)=C(N)O2 (stereo unspecified)	RecA splice inh 63 | GFP chromophore 4.6
Cc1ccc(N=C2NC(=O)CS2)c(C)c1	none (no result: RecA splice inh)
O=C(OCc1ccccc1)N1CCC2CC1c1cc(/C=C/CCCSc3ncccn3)ccc12 (stereo unspecified)	none (no result: Rv3671c protease, Mtb bLac sens, RecA splice inh, UGM FP inh)
CCN(C(=O)CSc1ncccc1C(=O)Oc1cccc([N+](=O)[O-])c1)c1cccc(C)c1	RecA splice inh 33 | GFP chromophore inconclusive
O=c1[nH]c(O)c(N=Nc2cc([N+](=O)[O-])ccc2O)c(=O)[nH]1	RecA splice inh 73 | GFP chromophore 12
CC(C)c1nnc(NC(=O)c2nc(S(=O)(=O)Cc3ccc(F)cc3)ncc2Cl)s1	RecA splice inh 82 | GFP chromophore 16
Cc1c(OCC(=O)Nc2cccnc2)ccc2c3c(c(=O)oc12)CCC3	RecA splice inh 94 | GFP chromophore 10
CC(C)C(N)c1csc(Nc2ccc(S(C)(=O)=O)cc2)n1 (stereo unspecified)	none (no result: Rv3671c protease, Mtb bLac sens, RecA splice inh, UGM FP inh)
O=C(CCl)N1N=C(c2cccs2)CC1c1ccco1 (stereo unspecified)	RecA splice inh 63 | GFP chromophore 31
CC(C)(C)c1cc[n+](C2=C([O-])c3ccccc3C(=O)/C2=N\S(=O)(=O)c2ccccc2)cc1	RecA splice inh 50 | GFP chromophore 16
COc1ccc(NC(=O)Cn2ncc(Cl)c(Cl)c2=O)cc1S(=O)(=O)N1CCOCC1	RecA splice inh 43.2 | GFP chromophore 30.5
C/C(CC(=O)Nc1ccc(Cl)cn1)=N\NC(=O)Cc1cccs1	RecA splice inh 62 | GFP chromophore 37
COCc1nnc(NC(=O)CS(=O)(=O)c2ccc(C)cc2)s1	none
CCC(=O)OCCNc1cc(SCCC(=O)OC)c2nonc2c1[N+](=O)[O-]	RecA splice inh 45.3 | GFP chromophore 26.2
Cn1ncc([N+](=O)[O-])c1C(=O)N1CCCCCC1	none (no result: Rv3671c protease, Mtb bLac sens, UGM FP inh)
